Measurements published in PubChem BioAssay (NCATS).
Inconclusive results are not listed. Activity calls are given as the source filed them. The call rests on the fitted dose curve; in most records, active means well fitted inhibition curve with a large enough effect; inconclusive means small, poorly fitted or top-dose-only effect; inactive means flat fitted curve, though single readings scatter.

How the values were obtained:
Experiment in all cases: qHTS profiling for inhibitors of Plasmodium falciparum proliferation (AID 504749); further: nearly all actives have a fitted effect of over 60% in size
[1] = tested on: 3D7; conditions: P. falciparum in erythrocytes, SYBR Green DNA, 72 h; series mostly up to 12.8 µM
Summary of the method: (§1)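 P. falciparum-infected erythrocytes (0.3% parasitemia, 2.5% hematocrit) incubated with compound 72 h at 37 C, 5% CO2. Parasite DNA detected by SYBR Green after lysis, overnight at room temperature; normalised to 0.29 uM artemisinin and DMSO.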

[2] = tested on: CP185; conditions: P. falciparum in erythrocytes, SYBR Green DNA, 72 h; series mostly up to 12.8 µM
Summary of the method: as §1

[3] = tested on: CP191; conditions: P. falciparum in erythrocytes, SYBR Green DNA, 72 h; series mostly up to 12.8 µM
Summary of the method: as §1

[4] = tested on: CP192; conditions: P. falciparum in erythrocytes, SYBR Green DNA, 72 h; series mostly up to 28.7 µM
Summary of the method: as §1

[5] = tested on: CP194; conditions: P. falciparum in erythrocytes, SYBR Green DNA, 72 h; series mostly up to 12.8 µM
Summary of the method: as §1

[6] = tested on: CP201; conditions: P. falciparum in erythrocytes, SYBR Green DNA, 72 h; series mostly up to 12.8 µM
Summary of the method: as §1

[7] = tested on: CP237; conditions: P. falciparum in erythrocytes, SYBR Green DNA, 72 h; series mostly up to 12.8 µM
Summary of the method: as §1

[8] = tested on: CP238; conditions: P. falciparum in erythrocytes, SYBR Green DNA, 72 h; series mostly up to 12.8 µM
Summary of the method: as §1

[9] = tested on: CP247; conditions: P. falciparum in erythrocytes, SYBR Green DNA, 72 h; series mostly up to 12.8 µM
Summary of the method: as §1

[10] = tested on: CP265; conditions: P. falciparum in erythrocytes, SYBR Green DNA, 72 h; series mostly up to 12.8 µM
Summary of the method: as §1

[11] = tested on: CP286; conditions: P. falciparum in erythrocytes, SYBR Green DNA, 72 h; series mostly up to 12.8 µM
Summary of the method: as §1

[12] = tested on: CP305; conditions: P. falciparum in erythrocytes, SYBR Green DNA, 72 h; series mostly up to 12.8 µM
Summary of the method: as §1

[13] = tested on: CP335; conditions: P. falciparum in erythrocytes, SYBR Green DNA, 72 h; series mostly up to 12.8 µM
Summary of the method: as §1

[14] = tested on: DIV30; conditions: P. falciparum in erythrocytes, SYBR Green DNA, 72 h; series mostly up to 12.8 µM
Summary of the method: as §1

[15] = tested on: Dd2; conditions: P. falciparum in erythrocytes, SYBR Green DNA, 72 h; series mostly up to 12.8 µM
Summary of the method: as §1

[16] = tested on: GB4; conditions: P. falciparum in erythrocytes, SYBR Green DNA, 72 h; series mostly up to 12.8 µM
Summary of the method: as §1

[17] = tested on: HB3; conditions: P. falciparum in erythrocytes, SYBR Green DNA, 72 h; series mostly up to 12.8 µM
Summary of the method: as §1

[18] = tested on: P94_40; conditions: P. falciparum in erythrocytes, SYBR Green DNA, 72 h; series mostly up to 12.8 µM
Summary of the method: as §1

[19] = tested on: PC49; conditions: P. falciparum in erythrocytes, SYBR Green DNA, 72 h; series mostly up to 12.8 µM
Summary of the method: as §1

[20] = tested on: TAB109; conditions: P. falciparum in erythrocytes, SYBR Green DNA, 72 h; series mostly up to 12.8 µM
Summary of the method: as §1

Measured: Potency
Potency means the concentration at half of the fitted maximal effect.

Cc1cc(/C=C\c2ccc3cc(N(C)C)ccc3[n+]2C)c(C)n1-c1ccccc1
active: [1] 0.891 µM | [2] 1.58 µM | [3] 1.41 µM | [4] 2.03 µM | [5] 2.87 µM | [6] 3.22 µM | [7] 0.562 µM | [8] 1.58 µM | [9] 3.55 µM | [10] 2.51 µM | [11] 0.355 µM | [12] 2.56 µM | [13] 0.572 µM | [14] 2.56 µM | [15] 0.398 µM | [16] 3.22 µM | [17] 2.82 µM | [18] 1 µM | [19] 3.16 µM | [20] 1.41 µM
